The text below walks through data of PubChem BioAssay (NCI).

Test systems include HL-60(TB) leukemia; EKVX NSCLC; UO-31 renal; TK-10 renal; ACHN renal; CAKI-1 renal; A498 renal; CCRF-CEM leukemia; SN12C renal; SK-MEL-2 melanoma.
Assay in all cases: NCI-60 one-dose screen, 48 h (100 = growth as untreated, 0 = no growth, -100 = all killed)
Common to all, as to settings: 10 µM unless noted

“And” between values parts separate entries of the source, which are not always exact repeats. Equal entries are not always repeated. Compounds without any hit were thinned out: in the full panel of roughly 83,000, 20% have a hit.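 Activity criterion: percent growth below 10, measured after cells in 96-well plates were exposed to a single compound concentration for 48 hours.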 The source made the active and inactive calls.

As for `CC1CCNC(C)C1` (configuration not stated), the growth in the assay on HL-60(TB) leukemia is 113% (inactive).
Regarding `CNC(=O)O/N=C(\SC)C(=O)N(C)C`, the growth with EKVX NSCLC was 112% (inactive); with UO-31 renal, 93.1% (inactive); in the assay on TK-10 renal, 103% (inactive); in the assay on ACHN renal it was 101% (inactive); in the assay on CAKI-1 renal, 107% (inactive); in the assay with A498 renal it was 95.8% (inactive). In addition, the growth with HL-60(TB) leukemia was 88.9% (inactive); in the assay with CCRF-CEM leukemia, 92.2% (inactive).
Turning to `Nc1ccc(S(=O)(=O)F)cc1`, the growth in the assay with EKVX NSCLC is 112% (inactive); in the assay on SN12C renal, 105% (inactive); in the assay on UO-31 renal, 86.3% (inactive); in the assay with TK-10 renal, 92.7% (inactive); with ACHN renal, 109% (inactive); in the assay on CAKI-1 renal, 101% (inactive). For the same compound, the growth in the assay with A498 renal was 94.8% (inactive); in the assay with HL-60(TB) leukemia, 91.9% (inactive).
Take `O=C1C(=C(O)c2ccccc2)C(=O)c2ccccc21`: the growth in the assay with HL-60(TB) leukemia is 97.6% (inactive).
Still for that read-out and setting: for `c1ccc2nc(-c3ccc4ccccc4n3)ccc2c1` the value was 101% (inactive).
In the case of `COc1ccc(N)cc1N`, the growth was 107% (inactive) in the assay on EKVX NSCLC; 101% (inactive) in the assay with SN12C renal; 70.8% (inactive) in the assay on UO-31 renal; 148% (inactive) in the assay with TK-10 renal; 101% (inactive) with ACHN renal; 101% (inactive) in the assay on CAKI-1 renal. Also, the growth is 122% (inactive) with A498 renal, 128% (inactive) in the assay on HL-60(TB) leukemia and 111% (inactive) in the assay with CCRF-CEM leukemia.
Regarding `O=c1c2ccccc2nc(-c2ccccc2Cl)n1-c1nnc(C(F)(F)F)s1`, the growth in the assay on SN12C renal is 21.9% (inactive); in the assay with UO-31 renal, 19.4% (inactive); with TK-10 renal it was 42% (inactive); with ACHN renal, 51.8% (inactive); with CAKI-1 renal, 3.51% (active); with A498 renal it was -7.82% (active). Also, the growth with HL-60(TB) leukemia is 1.24% (active); in the assay with CCRF-CEM leukemia, 7.41% (active).
Regarding `CCOC(=O)c1c(SC)nc(-c2ccc(Cl)cc2)sc1=N`, the growth in the assay on TK-10 renal was 6.59% [100 µM] (active) and 15.8% [100 µM] (inactive).
For the compound `O=S(=O)(O)c1ccc(Cl)cc1`, the growth with HL-60(TB) leukemia was 89.1% (inactive).
In the case of `Nc1cccnc1`, the growth in the assay with EKVX NSCLC is 115% (inactive); in the assay with UO-31 renal, 107% (inactive); with TK-10 renal it was 102% (inactive); with ACHN renal it was 113% (inactive); in the assay with CAKI-1 renal, 104% (inactive); in the assay with A498 renal, 112% (inactive). Also, the figures for the growth with HL-60(TB) leukemia and with CCRF-CEM leukemia were 106% (inactive) and 98.7% (inactive), respectively.
For the compound `O=C1C=CC(=O)N1CO`, the growth in the assay on HL-60(TB) leukemia was -11.7% (active).
In the case of `CCOC(=O)C1C(c2ccco2)C2(C#N)C(=N)OC1(C)C2(C#N)C#N` (configuration not stated), in the assay with TK-10 renal, the growth is 83.8% [100 µM] (inactive) and 19.2% [100 µM] (inactive).
`N#CC(C#N)=C(C#N)C#N`: the growth is 110% (inactive) in the assay on SN12C renal; 90.9% (inactive) in the assay with UO-31 renal; 125% (inactive) with CAKI-1 renal; 110% (inactive) in the assay with A498 renal; 107% (inactive) in the assay on HL-60(TB) leukemia.
On to `O=C(O)C(Br)CBr` (configuration not stated), for which the growth with SK-MEL-2 melanoma is 85.1% (inactive); in the assay with SN12C renal it was 98% (inactive); in the assay with UO-31 renal, 89.4% (inactive); in the assay on CAKI-1 renal, 101% (inactive); in the assay on A498 renal, 107% (inactive); in the assay on CCRF-CEM leukemia, 96.3% (inactive).
As to `CCCn1cc2c3c(cccc31)[C@H]1C[C@@H](C)CN(C)[C@@H]1C2`, the growth with SK-MEL-2 melanoma is 134% (inactive); in the assay on SN12C renal, 81.6% (inactive); with UO-31 renal, 36.1% (inactive); in the assay on ACHN renal it was 94.6% (inactive); in the assay on CAKI-1 renal it was 83.8% (inactive); with A498 renal, 71.3% (inactive). In addition, in the assay with CCRF-CEM leukemia, the growth was 86.9% (inactive).
Consider `OC[C@@H](O)[C@@H](O)CO`, for which the growth in the assay with HL-60(TB) leukemia is 92.4% (inactive).
Turning to `CN(N)/N=N/c1nc[nH]c1[N+](=O)[O-]`, in the assay with TK-10 renal, the growth was 79.1% [100 µM] (inactive) and 9.85% [100 µM] (active).
Regarding `CCOC(=O)C1=C(C)/C(=C\c2[nH]c(C)c(C(=O)OCC)c2C)N=C1C`, in the assay on HL-60(TB) leukemia, the growth was 41.6% (inactive).
Regarding `CC1(C)CN=C(NN=C(/C=C/c2ccc(C(F)(F)F)cc2)/C=C/c2ccc(C(F)(F)F)cc2)NC1`, the growth in the assay on SN12C renal was -74.3% (active); in the assay on UO-31 renal it was 8.51% (active); in the assay with ACHN renal it was -84.2% (active); in the assay on CAKI-1 renal, -76.9% (active); in the assay with A498 renal it was 2.54% (active); in the assay on HL-60(TB) leukemia, -59.7% (active). In addition, in the assay with CCRF-CEM leukemia, the growth is -24.9% (active).
Take `Cc1cc(N)ccc1N`: the growth in the assay with SK-MEL-2 melanoma is 104% (inactive); in the assay on UO-31 renal, 88.7% (inactive); in the assay on TK-10 renal it was 126% (inactive); in the assay on ACHN renal, 97% (inactive); in the assay with CAKI-1 renal it was 97.9% (inactive); in the assay on A498 renal it was 79.2% (inactive). Also, the growth in the assay with HL-60(TB) leukemia is 100% (inactive); in the assay with CCRF-CEM leukemia, 69.3% (inactive).
As for `OCCNC1CCCCC1`, the growth with SK-MEL-2 melanoma was 104% (inactive); in the assay with SN12C renal, 100% (inactive); in the assay on TK-10 renal, 106% (inactive); in the assay with ACHN renal it was 102% (inactive); with CAKI-1 renal, 102% (inactive); with A498 renal it was 93.4% (inactive). Also, the figures for the growth in the assay on HL-60(TB) leukemia and in the assay on CCRF-CEM leukemia were 100% (inactive) and 103% (inactive), respectively.
For `Cc1ccc(C(=O)O[C@H](C(=O)O)[C@H](OC(=O)c2ccc(C)cc2)C(=O)O)cc1`, the growth is 102% (inactive) with SN12C renal; 105% (inactive) in the assay with TK-10 renal; 106% (inactive) in the assay with ACHN renal; 102% (inactive) in the assay with CAKI-1 renal; 120% (inactive) in the assay with A498 renal; 95.4% (inactive) in the assay with HL-60(TB) leukemia. The growth in the assay with CCRF-CEM leukemia is 105% (inactive).
Turning to `ClCc1ccc(Cl)c(Cl)c1`, the growth is 97.9% (inactive) in the assay on SN12C renal; 91.2% (inactive) in the assay with UO-31 renal; 96.8% (inactive) with ACHN renal; 109% (inactive) with CAKI-1 renal; 95.5% (inactive) with A498 renal; 105% (inactive) with HL-60(TB) leukemia. In the assay with CCRF-CEM leukemia, the growth was 96.3% (inactive).
As to `Cc1cc[n+](CCc2ccccc2)cc1`, the growth in the assay on SN12C renal is 102% (inactive) and 105% (inactive); in the assay with UO-31 renal, 57.8% (inactive) and 85.1% (inactive); in the assay on ACHN renal it was 103% (inactive); with CAKI-1 renal, 97% (inactive) and 98.7% (inactive); in the assay with A498 renal, 83.9% (inactive) and 93.6% (inactive); with HL-60(TB) leukemia it was 97.8% (inactive) and 95.8% (inactive). The growth with CCRF-CEM leukemia was 101% (inactive).
As for `CC[C@H](C)[C@H](NC(=O)[C@H]1CCCCN1C)C(=O)N(C)[C@H](C[C@@H](OC(C)=O)c1nc(C(=O)N[C@@H](Cc2ccccc2)C[C@H](C)C(=O)O)cs1)C(C)C`, the growth in the assay with SK-MEL-2 melanoma is 2.53% (active); in the assay with UO-31 renal, 38.2% (inactive); in the assay on TK-10 renal it was 22.8% (inactive); in the assay with ACHN renal, 14.3% (inactive); in the assay on CAKI-1 renal, 35.9% (inactive); in the assay with A498 renal, -2.03% (active). The growth with HL-60(TB) leukemia is -29.8% (active); in the assay on CCRF-CEM leukemia, 7.95% (active).
Regarding `N#Cc1ccc(Cl)cc1`, the growth with EKVX NSCLC was 117% (inactive); in the assay with SN12C renal, 107% (inactive); in the assay with UO-31 renal, 94.6% (inactive); in the assay on ACHN renal, 102% (inactive); in the assay with CAKI-1 renal, 111% (inactive); with A498 renal it was 134% (inactive). The growth in the assay with HL-60(TB) leukemia is 83.9% (inactive); in the assay with CCRF-CEM leukemia it was 99.5% (inactive).
Take `NNC(=S)N/N=C(\C(=O)Nc1cccc(O)c1)C1C(=O)NC(=S)NC1=O`: the growth in the assay on TK-10 renal was 132% [100 µM] (inactive) and 93% [100 µM] (inactive).
For the compound `O=NN(c1ccccc1)c1ccccc1`, the growth in the assay with SK-MEL-2 melanoma was 105% (inactive); with SN12C renal, 98.1% (inactive); with UO-31 renal it was 96% (inactive); in the assay on ACHN renal, 118% (inactive); in the assay with CAKI-1 renal, 102% (inactive); with A498 renal, 101% (inactive). Moreover, the growth in the assay with CCRF-CEM leukemia was 98.9% (inactive).
